Vaccinia mCherry – vaccinia inhibition (mCherry reporter); Vaccinia virus mCherry reporter infection, fluorescence; Potency, µM (highest dose often 36.5 µM), actives largely listed as inhibitors; 0.63% of 310,000 active; AID 720579; calls by dose curve; tested in A549 cells; note: nearly all actives have a fitted effect of over 35% in size
Vaccinia Venus – vaccinia inhibition (Venus reporter) | AID 720580 | Potency, µM (top dose mostly 36.5 µM), actives largely listed as inhibitors | 0.46% of 330,000 active | Vaccinia virus Venus reporter expression, fluorescence; calls by dose curve; tested in A549 cells; note: nearly all actives have a fitted effect of over 30% in size
MARV entry inh – Marburg virus entry inhibition | Marburg virus pseudotyped entry inhibition, cell reporter | Potency, µM (highest dose often 37.8 µM), most hits filed as inhibitors | 1.8% of 300,000 active | AID 540276; calls by dose curve; tested in HEK293 cells
Lassa entry inh – Lassa virus entry inhibition; Lassa virus pseudotype entry inhibition, cell reporter; Potency, µM (top dose mostly 37.9 µM), most hits filed as inhibitors; 1.2% of 300,000 active; AID 540256; calls by dose curve; tested in HEK293 cells; note: nearly all actives have a fitted effect of over 50% in size
FMDV inh – blocks foot and mouth disease virus. FMDV antiviral cell-based qHTS. Potency, µM (highest dose often 57.9 µM), actives largely listed as inhibitors. 1.2% of 410,000 active. AID 1159524; calls by dose curve; tested in HEK293T cells; note: read-out not given here; nearly all actives have a fitted effect of over 45% in size
HCMV antiviral – human cytomegalovirus inhibition; 4.5% of 410,000 active; AID 1259415; activity change, negative = inhibition, % at 57.5 µM; HFF cells, HCMV-luciferase reporter, 72 h; stronger effect = lower value; in the data active = activity change below about -60%; inconclusive = no clear call, values can overlap the other calls; inactive = above about -39%
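Human foreskin fibroblasts infected with luciferase-reporter HCMV at MOI 1 PFU/cell, compounds at two doses. Luciferase measured 72 h post infection; normalized to buffer-only basal and Salinomycin (10uM) controls.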
Hits are given with their value; [ ] = dose if it differs, or a comment. Sampled rows, rich in hits. Any-hit rate of the full collection: about 6.5%.

Screening Cc1ccc2cc(C3CC(c4ccco4)=NN3S(=O)(=O)c3ccccc3)c(Cl)nc2c1 (stereo not drawn) returned MARV entry inh 2.59µM, Lassa entry inh 16.4µM, FMDV inh inactive and HCMV antiviral -80.2.
For COC(=O)c1ccc(CN2CCC3(CCC(CNC(=O)c4ccccc4)O3)CC2)cc1 (stereo not drawn) the results were Vaccinia mCherry inactive, Vaccinia Venus inactive and FMDV inh inactive.
CC(C)c1ccc(NC(=O)CCNS(=O)(=O)c2cc(Br)cnc2N)cc1 was read as FMDV inh inactive and HCMV antiviral inactive.
Screening Cc1cccc(OCC(=O)Nc2ccc3c(c2)nc(CCN2CCCCC2)n3C)c1 returned FMDV inh inactive and HCMV antiviral -86.
CC1CCCC(NC(=O)CSc2ccc(F)cc2)C1C (stereo not drawn) was read as MARV entry inh inactive, Lassa entry inh inconclusive, FMDV inh inactive and HCMV antiviral inactive.
`CCN(CC)c1ccc(/C=N/Nc2nc(C)cc(=O)[nH]2)c(O)c1` gave Vaccinia mCherry 0.89µM, Vaccinia Venus inconclusive, MARV entry inh 0.52µM, Lassa entry inh 0.82µM, FMDV inh inactive and HCMV antiviral -98.
Oc1cccc(Nc2ncnc3c2oc2ccccc23)c1 was read as Vaccinia mCherry inactive, Vaccinia Venus inconclusive, MARV entry inh inconclusive, Lassa entry inh inactive, FMDV inh inactive and HCMV antiviral inactive.
For Cc1nnc2ccc(N3CCC4(CC3)OCCO4)nn12 the results were Vaccinia mCherry inactive, Vaccinia Venus inactive, MARV entry inh inconclusive, Lassa entry inh inactive, FMDV inh inactive and HCMV antiviral -62.0.
Screening Cc1ccc(-n2c(SCC(=O)O)nc3sc4c(c3c2=O)CCCC4)cc1 returned Vaccinia mCherry inactive, Vaccinia Venus inactive, MARV entry inh inactive, Lassa entry inh inconclusive, FMDV inh inactive and HCMV antiviral inactive.
Screening c1ccc(C(NCc2cccnc2)(c2ccccc2)c2ccccc2)cc1 returned MARV entry inh inactive, Lassa entry inh 8.2µM and FMDV inh inconclusive.
NC(=O)c1cccc(Nc2nc(C(N)C3CCCCC3)cs2)n1 (stereo not drawn) was read as Vaccinia mCherry inactive, Vaccinia Venus inactive, FMDV inh inactive and HCMV antiviral inactive.
For O=C1/C(=C\c2cccc(O)c2O)SC(=S)N1Cc1ccccc1 the results were Vaccinia mCherry inactive, Vaccinia Venus inactive, MARV entry inh inconclusive, Lassa entry inh inconclusive, FMDV inh inconclusive and HCMV antiviral inactive.
For CC(C)(C)c1cc(C(C)(C)C)c2oc(=O)c(-c3nc4ccc(C(=O)O)cc4[nH]3)cc2c1 the results were Vaccinia mCherry inactive[7.34 µM], Vaccinia Venus inactive[7.34 µM], Lassa entry inh inactive, FMDV inh inactive and HCMV antiviral inactive.
Screening COc1cc(OC)cc(-c2c(-c3cccs3)c3cc(-c4ccc(CN5CCOCC5)cc4)ccc3n2C)c1 returned Vaccinia mCherry inactive, Vaccinia Venus inactive, FMDV inh inactive and HCMV antiviral inactive.
For O=C(NC1CCCCC1)C(c1cccnc1)N(C(=O)CCl)c1ccccc1Cl (stereo not drawn) the results were Vaccinia mCherry inconclusive, Vaccinia Venus 10µM, MARV entry inh inconclusive, Lassa entry inh inconclusive, FMDV inh inactive and HCMV antiviral -103.
Screening CC(C)NC(=O)C1(C#N)C=C1c1ccccc1 (stereo not drawn) returned Vaccinia mCherry inactive, Vaccinia Venus inactive, FMDV inh inactive and HCMV antiviral inconclusive.
CCN1CCN(C(c2ccc(C)cc2)c2sc3nc(-c4ccco4)nn3c2O)CC1 (stereo not drawn) was read as Vaccinia mCherry inactive, Vaccinia Venus inactive, Lassa entry inh inactive, FMDV inh inactive and HCMV antiviral inactive.
For O=C(CSc1nnc(-c2ccc(F)cc2)c2ccccc12)Nc1ccccc1 the results were Vaccinia mCherry inactive, Vaccinia Venus inactive, MARV entry inh inactive, Lassa entry inh inactive, FMDV inh inactive and HCMV antiviral -63.2.
For Cc1ccc(-n2sc3cc(F)ccc3c2=O)c(C)c1 the results were Vaccinia mCherry inactive, Vaccinia Venus inconclusive, FMDV inh inconclusive and HCMV antiviral -70.
Cc1ccccc1-n1c(C)nnc1SCC(=O)N(C)C1CCS(=O)(=O)C1 (stereo not drawn) was read as FMDV inh inactive and HCMV antiviral inactive.
Screening CN1c2ccccc2C(C)(C)C12C=Nc1c(cc(N3CCOCC3)c3ccccc13)O2 (stereo not drawn) returned Vaccinia mCherry inactive, Vaccinia Venus inactive, MARV entry inh inconclusive, Lassa entry inh inconclusive, FMDV inh inconclusive and HCMV antiviral -74.1.
For Cc1cc(C(=O)N/N=C/c2cccc(OC(=O)c3cccc(Br)c3)c2)n[nH]1 the results were FMDV inh inactive and HCMV antiviral -71.2.
For Cc1cc(Cl)ccc1NC(=S)NCc1ccco1 the results were Vaccinia mCherry inactive, Vaccinia Venus inactive, MARV entry inh inconclusive, Lassa entry inh inactive, FMDV inh inactive and HCMV antiviral -61.
CN(C)c1ccc(/C=C/c2ccnc3ccccc23)cc1[N+](=O)[O-] was read as Vaccinia mCherry inactive and Vaccinia Venus inactive.
For Oc1cccc2c(CC(O)c3c[nH]c4ccccc34)ccnc12 (stereo not drawn) the results were Vaccinia mCherry inactive and Vaccinia Venus inconclusive.
For Cc1ccc2nc(N3CCCCCC3)c(CN(CC3CCCO3)C(=O)c3cncs3)cc2c1 (stereo not drawn) the results were Vaccinia mCherry inactive, Vaccinia Venus inactive and FMDV inh inactive.
For N#CC1(C#N)CC(C=O)=C(N)C1(C#N)CC(=O)C12CC3CC(CC(C3)C1)C2 (stereo not drawn) the results were Vaccinia mCherry inactive, Vaccinia Venus inactive, MARV entry inh inconclusive, Lassa entry inh inconclusive, FMDV inh 22.4µM and HCMV antiviral inactive.
`CCn1nc(C)c(CNC(=O)c2ccc(OC3CCN(Cc4ccccn4)CC3)cc2)c1C` gave Vaccinia mCherry inactive, Vaccinia Venus inactive, MARV entry inh inconclusive, Lassa entry inh inconclusive, FMDV inh inconclusive and HCMV antiviral -91.
Cn1c(N)c(C(=O)COC(=O)/C=C/c2ccc(Cl)cc2Cl)c(=O)n(C)c1=O was read as Vaccinia mCherry inactive, Vaccinia Venus inactive, MARV entry inh inactive, Lassa entry inh inactive, FMDV inh 40µM and HCMV antiviral inactive.
Screening COC(=O)[C@@H]1CC[C@H](C)[C@@H](c2ccc(C)cc2)N1C(=O)c1ccc(C=NO[C@H](C)c2cn([C@@H]3COC[C@@H]3O)nn2)cc1 returned MARV entry inh inactive and Lassa entry inh inactive.
`Cc1cc(C)c(Nc2cc(S(=O)(=O)O)c(N)c3c2C(=O)c2ccccc2C3=O)c(C)c1` gave Vaccinia mCherry inactive, Vaccinia Venus inconclusive, MARV entry inh inactive, Lassa entry inh inactive, FMDV inh 8.9µM and HCMV antiviral inactive.
For CCCOc1ccc(/C=N/Nc2cccc([N+](=O)[O-])c2)c(O)c1 the results were Vaccinia mCherry inconclusive, Vaccinia Venus inconclusive, MARV entry inh inconclusive, Lassa entry inh inconclusive, FMDV inh inactive and HCMV antiviral inconclusive.
Cc1ccc(N/C(N)=N/c2nc(C)cc(C)n2)cc1 was read as Vaccinia mCherry inactive, Vaccinia Venus inactive, MARV entry inh inactive, Lassa entry inh inactive, FMDV inh inactive and HCMV antiviral inactive.

High-throughput results deposited in PubChem by National Center for Advancing Translational Sciences (NCATS).
